Results as given in PubChem BioAssay (NCI).
This is part of a sample that, as a whole, favours compounds with a hit. Of some 83,000 tested, about 20% had one in any assay.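 Cell lines were cultured in 96-well plates, exposed to a single compound concentration, and assessed for percent growth 48 hours later.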 Unmarked numbers belong to inactive results. The source made the active and inactive calls. The calls were made as follows: active = growth percent below 10; inactive = the rest.

Experiments:
Assay in all cases: NCI-60 one-dose screen, 48 h (100 = growth as untreated, 0 = no growth, -100 = all killed)
Settings in all cases: 10 µM unless noted
NCI-H23 lung = tested on: NCI-H23 lung
NCI-H226 lung = tested on: NCI-H226 lung
NCI-H322M lung = tested on: NCI-H322M lung
HOP-62 NSCLC = tested on: HOP-62 NSCLC
NCI-H460 lung = tested on: NCI-H460 lung
HOP-92 NSCLC = tested on: HOP-92 NSCLC
NCI-H522 lung = tested on: NCI-H522 lung
A549/ATCC NSCLC = tested on: A549/ATCC NSCLC
786-0 renal = tested on: 786-0 renal
COLO 205 colon = tested on: COLO 205 colon

Work on `CC(C)Cn1cnc2c(=O)[nH]c(N)nc21` yielded a growth (NCI-H23 lung) of 99.3%, a growth (NCI-H226 lung) of 89.8% and a growth (NCI-H322M lung) of 99.9%. It also gave a growth (HOP-62 NSCLC) of 80.8%, a growth (NCI-H460 lung) of 110% and a growth (HOP-92 NSCLC) of 90.8%. For the same compound, the growth (NCI-H522 lung) was 70.8%, the growth (A549/ATCC NSCLC) was 85.4% and the growth (786-0 renal) was 98.9%. It also gave a growth (COLO 205 colon) of 97.1%.

In the case of `C=CCOC(=O)Nc1cccn([C@H](Cc2ccccc2)C(=O)NCCC(C)C)c1=O`, the growth (NCI-H23 lung) is reported as 89.7%, the growth (NCI-H226 lung) is reported as 82% and the growth (NCI-H322M lung) is reported as 103%. For the same compound, the growth (HOP-62 NSCLC) was 104%, the growth (NCI-H460 lung) was 105% and the growth (HOP-92 NSCLC) was 87.5%. It also gave a growth (NCI-H522 lung) of 99.5%, a growth (A549/ATCC NSCLC) of 97.9% and a growth (786-0 renal) of 112%. For the same compound, the growth (COLO 205 colon) was 110%.

With `COc1c(B(O)O)cccc1-c1nc2c(F)cc3[nH]ncc3c2c2c1CCCC2` the growth (NCI-H23 lung) was -11.1% (active), the growth (NCI-H226 lung) was 9.55% (active) and the growth (NCI-H322M lung) was 7.84% (active). The growth (HOP-62 NSCLC) was 9.83% (active), the growth (NCI-H460 lung) was 4.81% (active) and the growth (HOP-92 NSCLC) was 14.4%. The growth (NCI-H522 lung) was 1.23% (active), the growth (A549/ATCC NSCLC) was 12.2% and the growth (786-0 renal) was 0.342% (active). The growth (COLO 205 colon) was -20.2% (active).

In the case of `O=C1Nc2ccc(C(=O)O)cc2/C1=N/c1nnc(Sc2ccccc2)s1`, the growth (NCI-H23 lung) is reported as 104%, the growth (NCI-H226 lung) is reported as 98.5% and the growth (NCI-H322M lung) is reported as 116%. The growth (HOP-62 NSCLC) was 95%, the growth (NCI-H460 lung) was 107% and the growth (HOP-92 NSCLC) was 102%. For the same compound, the growth (NCI-H522 lung) was 94.3%, the growth (A549/ATCC NSCLC) was 99.9% and the growth (786-0 renal) was 102%. For the same compound, the growth (COLO 205 colon) was 124%.

Work on `Cn1c(=O)cc2c3c(c(NCCCO)ccc31)C(=O)c1ccccc1-2` yielded a growth (NCI-H23 lung) of 47.2%, a growth (NCI-H226 lung) of 38.4% and a growth (NCI-H322M lung) of 41.4%. It also gave a growth (HOP-62 NSCLC) of 43.8%, a growth (NCI-H460 lung) of 16.8% and a growth (HOP-92 NSCLC) of 74.8%. For the same compound, the growth (NCI-H522 lung) was 22.2%, the growth (A549/ATCC NSCLC) was 33.5% and the growth (786-0 renal) was 38.6%. The growth (COLO 205 colon) was 27.8%.

Compound `Cc1ccc(CNc2ccc3nc(CCC4CCCCC4)[nH]c3c2)cc1` has a growth (NCI-H23 lung) of 30.6%, a growth (NCI-H226 lung) of 43.2% and a growth (NCI-H322M lung) of 92.3%. The growth (HOP-62 NSCLC) was 73%, the growth (NCI-H460 lung) was 58.4% and the growth (HOP-92 NSCLC) was 0.719% (active). For the same compound, the growth (NCI-H522 lung) was 9.99% (active), the growth (A549/ATCC NSCLC) was 63.3% and the growth (786-0 renal) was 52.2%. For the same compound, the growth (COLO 205 colon) was -30% (active).

`CN1CCN(c2cc(Nc3cc(C4CC4)[nH]n3)nc(Nc3ccc(CC(=O)NCc4cccc(F)c4)cc3)n2)CC1` was tested, and the growth (NCI-H23 lung) was 23.2%, the growth (NCI-H226 lung) was 3.21% (active) and the growth (NCI-H322M lung) was 20.5%. For the same compound, the growth (HOP-62 NSCLC) was 8.32% (active), the growth (NCI-H460 lung) was 13% and the growth (HOP-92 NSCLC) was -15.6% (active). The growth (NCI-H522 lung) was 61.2%, the growth (A549/ATCC NSCLC) was 24.3% and the growth (786-0 renal) was 18.3%. For the same compound, the growth (COLO 205 colon) was -54.9% (active).

`COc1ccc(C(O)c2cc3c(N)c(C(=O)Nc4cccc(Br)c4)sc3nc2C)cc1` (stereo not given) was tested, and the growth (NCI-H23 lung) was 21.9%, the growth (NCI-H226 lung) was 3.81% (active) and the growth (NCI-H322M lung) was 45.9%. The growth (HOP-62 NSCLC) was 24.3%, the growth (NCI-H460 lung) was 0.823% (active) and the growth (HOP-92 NSCLC) was 24.7%. For the same compound, the growth (NCI-H522 lung) was 9.45% (active), the growth (A549/ATCC NSCLC) was 11.2% and the growth (786-0 renal) was 15.3%. For the same compound, the growth (COLO 205 colon) was -25% (active).

`Nc1[nH]n2cc(-c3ccccc3)nc2c1N=Nc1ccc(S(N)(=O)=O)cc1` gave a growth (NCI-H23 lung) of 45.7%, a growth (NCI-H226 lung) of 52.7% and a growth (NCI-H322M lung) of 36.6%. The growth (HOP-62 NSCLC) was 42.5%, the growth (NCI-H460 lung) was 20.1% and the growth (HOP-92 NSCLC) was 25.7%. For the same compound, the growth (NCI-H522 lung) was 30.5%, the growth (A549/ATCC NSCLC) was 32.8% and the growth (786-0 renal) was 28.4%. It also gave a growth (COLO 205 colon) of 45.1%.

Work on `CC(C)c1ccc(C(=O)Nc2nc3ccc(O)c(CN(C)C)c3s2)cc1` yielded a growth (NCI-H23 lung) of 88.9%, a growth (NCI-H226 lung) of 97.1% and a growth (NCI-H322M lung) of 81.9%. For the same compound, the growth (HOP-62 NSCLC) was 93.4%, the growth (NCI-H460 lung) was 59.5% and the growth (HOP-92 NSCLC) was 81.7%. For the same compound, the growth (NCI-H522 lung) was 79.4%, the growth (A549/ATCC NSCLC) was 80.6% and the growth (786-0 renal) was 89.9%. The growth (COLO 205 colon) was 84.7%.

`COc1ccc(-c2cc(-c3cccnc3)nc3sc4c(=O)[nH]c(-c5ccc(Cl)cc5)nc4c23)cc1OC` showed a growth (NCI-H23 lung) of 98.8%, a growth (NCI-H226 lung) of 79.1% and a growth (NCI-H322M lung) of 104%. It also gave a growth (HOP-62 NSCLC) of 88.3%, a growth (NCI-H460 lung) of 90.9% and a growth (HOP-92 NSCLC) of 75.1%. For the same compound, the growth (NCI-H522 lung) was 78.6%, the growth (A549/ATCC NSCLC) was 82.8% and the growth (786-0 renal) was 89.2%. For the same compound, the growth (COLO 205 colon) was 91.2%.

`COc1ccc(/C=C/C(=O)c2cc3c(N)c(C(=O)Nc4cccc5ccccc45)sc3nc2C)cc1` was tested, and the growth (NCI-H23 lung) was 85.1%, the growth (NCI-H226 lung) was 85% and the growth (NCI-H322M lung) was 95.8%. The growth (HOP-62 NSCLC) was 74.5%, the growth (NCI-H460 lung) was 75.9% and the growth (HOP-92 NSCLC) was 77.1%. The growth (NCI-H522 lung) was 26.1%, the growth (A549/ATCC NSCLC) was 68.7% and the growth (786-0 renal) was 46.4%. The growth (COLO 205 colon) was 103%.

For `Cc1cc(S(=O)(=O)/N=C(\N)n2nc(C)c(C)c2C)c(SCc2ccccc2)cc1Cl`, the growth (NCI-H23 lung) was 54.6%, the growth (NCI-H226 lung) was 78.6% and the growth (NCI-H322M lung) was 86.2%. For the same compound, the growth (HOP-62 NSCLC) was 91.7%, the growth (NCI-H460 lung) was 81.2% and the growth (HOP-92 NSCLC) was 50.3%. For the same compound, the growth (NCI-H522 lung) was 17.2%, the growth (A549/ATCC NSCLC) was 52.9% and the growth (786-0 renal) was 77.2%. It also gave a growth (COLO 205 colon) of 114%.
